According to PubChem BioAssay (EPA / NIEHS):
Where “and” joins values, the source holds several entries; their conditions need not be identical. Equal values may be shown once. Some structures have more than one record in an assay (separate samples or runs), and their calls can disagree. Calls of active or inactive are those of the source. How the source made its calls: active means hit-call score of the fitted dose curve at least 0.9, where 1 is the maximum; inactive means score below 0.9.

Columns and labels:
Details in all cases: mRNA level, 48 h; actives raise or lower the signal
[1] = read-out: BCL2L11 (gene 10018); test: LTEA_HepaRG_BCL2L11: Life Technologies and Expression Analysis (LTEA) Assay for Bcl-2 (BCL2L11) gene using HepaRG (AID 2283473)
Summary of the method: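 Differentiated human HepaRG cells in serum-free induction medium were exposed in duplicate for 48 h to eight concentrations (top 100 uM, half-log steps, 0.5% DMSO). BCL2L11 mRNA was quantified by TaqMan qRT-PCR, normalized to ACTB/GAPDH/POLR2A, bidirectional fit versus DMSO.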

[2] = read-out: Apolipoprotein A-V (APOA5) gene, APOA5 (gene 116519); test: LTEA_HepaRG_APOA5: Life Technologies and Expression Analysis (LTEA) Assay for Apolipoprotein A-V (APOA5) gene using HepaRG (AID 2283474)
Summary of the method: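 Differentiated human HepaRG cells were exposed in duplicate for 48 h to eight half-log concentrations from 100 uM in 0.5% DMSO. APOA5 mRNA was quantified by TaqMan qRT-PCR, normalized to ACTB, GAPDH and POLR2A, and fitted bidirectionally against DMSO.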

[3] = read-out: Apoptosis regulator Bcl-2 (Homo sapiens) (UniProt P10415); test: LTEA_HepaRG_BCL2: Life Technologies and Expression Analysis (LTEA) Assay for Bcl-2 gene using HepaRG (AID 2283475)
Summary of the method: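 HepaRG, plated 48 h then switched to serum-free induction medium; dosed 48 h, 8 conc. (max 100 uM, half-log steps), duplicate, 0.5% DMSO. Lysis in RLT, RNA isolated, TaqMan qRT-PCR for BCL2; ACTB/GAPDH/POLR2A normalisation; bidirectional fit vs DMSO.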

[4] = read-out: Cytochrome P450 (CYP24A1), CYP24A1 (gene 1591); test: LTEA_HepaRG_CYP24A1: Life Technologies and Expression Analysis (LTEA) Assay for Cytochrome P450 (CYP24A1) using HepaRG (AID 2283478)
Summary of the method: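 Differentiated HepaRG cells, pre-cultured 48 h, were exposed in duplicate for 48 h in serum-free induction medium to 8 half-log concentrations (top 100 uM, 0.5% DMSO). CYP24A1 mRNA was quantified by TaqMan qRT-PCR, normalized to ACTB/GAPDH/POLR2A, fitted bidirectionally versus DMSO.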

[5] = read-out: Cytochrome P450 (CYP1A2), CYP1A2 (gene 1544); test: LTEA_HepaRG_CYP1A2: Life Technologies and Expression Analysis (LTEA) Assay for Cytochrome P450 (CYP1A2) using HepaRG (AID 2283479)
Summary of the method: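 Differentiated human HepaRG cells in serum-free induction medium were exposed in duplicate for 48 h to 8-point half-log concentrations up to 100 uM in 0.5% DMSO. CYP1A2 mRNA measured by qRT-PCR, normalized to ACTB, GAPDH, POLR2A; bidirectional fit vs DMSO.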

[6] = read-out: cysteine-aspartic acid protease (CASP8), CASP8 (gene 841); test: LTEA_HepaRG_CASP8: Life Technologies and Expression Analysis (LTEA) Assay for cysteine-aspartic acid protease (CASP8) using HepaRG (AID 2283480)
Summary of the method: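 Differentiated human HepaRG cells, plated 48 h then switched to serum-free induction medium, were exposed in duplicate for 48 h to 8 half-log concentrations up to 100 uM in 0.5% DMSO. CASP8 mRNA was quantified by qRT-PCR, normalized to ACTB/GAPDH/POLR2A.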

[7] = read-out: Cytochrome P450 (CYP2B6), CYP2B6 (gene 1555); test: LTEA_HepaRG_CYP2B6: Life Technologies and Expression Analysis (LTEA) Assay for Cytochrome P450 (CYP2B6) using HepaRG (AID 2283481)
Summary of the method: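 Differentiated HepaRG cells, serum-free induction medium, exposed 48 h in duplicate to 8-point half-log concentrations from 100 uM in 0.5% DMSO. CYP2B6 mRNA by qRT-PCR, normalized to ACTB, GAPDH, POLR2A; bidirectional fit versus DMSO.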

[8] = read-out: Cytochrome P450 2C19 (Homo sapiens) (UniProt P33261); test: LTEA_HepaRG_CYP2C19: Life Technologies and Expression Analysis (LTEA) Assay for CYP2C19 using HepaRG (AID 2283482)
Summary of the method: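 Differentiated human HepaRG cells were exposed for 48 h in serum-free induction medium to 8 concentrations (top 100 uM, half-log steps, 0.5% DMSO). CYP2C19 mRNA was measured by qRT-PCR, normalized to ACTB/GAPDH/POLR2A, and fitted bidirectionally against DMSO.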

[9] = read-out: CYP2C8 (gene 1558); test: LTEA_HepaRG_CYP2C8: Life Technologies and Expression Analysis (LTEA) Assay for CYP2C8 using HepaRG (AID 2283483)
Summary of the method: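 Differentiated human HepaRG cells were exposed for 48 h in serum-free induction medium to eight half-log concentrations up to 100 uM in 0.5% DMSO, in duplicate. CYP2C8 mRNA was measured by TaqMan qRT-PCR, normalized to ACTB, GAPDH and POLR2A, and fitted bidirectionally against DMSO.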

[10] = read-out: CYP2C9 (gene 1559); test: LTEA_HepaRG_CYP2C9: Life Technologies and Expression Analysis (LTEA) Assay for CYP2C9 using HepaRG (AID 2283484)
Summary of the method: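 Differentiated human HepaRG cells were exposed 48 h in serum-free induction medium to eight half-log concentrations up to 100 uM in 0.5% DMSO. CYP2C9 mRNA was measured by qRT-PCR, normalized to ACTB, GAPDH and POLR2A, and fitted bidirectionally against DMSO.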

[11] = read-out: CYP4A11 (gene 1579); test: LTEA_HepaRG_CYP4A11: Life Technologies and Expression Analysis (LTEA) Assay for CYP4A11 using HepaRG (AID 2283486)
Summary of the method: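 Differentiated HepaRG cells, serum-free induction medium, exposed 48 h in duplicate to 8-point half-log series from 100 uM in 0.5% DMSO. CYP4A11 mRNA measured by qRT-PCR, normalized to ACTB, GAPDH, POLR2A; bidirectional fit versus DMSO.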

[12] = read-out: Cytochrome P450 3A4 (Homo sapiens) (UniProt P08684); test: LTEA_HepaRG_CYP3A4: Life Technologies and Expression Analysis (LTEA) Assay for CYP3A4 using HepaRG (AID 2283487)
Summary of the method: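 Differentiated HepaRG cells in serum-free induction medium exposed in duplicate for 48 h to 8 half-log concentrations up to 100 uM in 0.5% DMSO. CYP3A4 mRNA measured by qRT-PCR normalized to ACTB, GAPDH and POLR2A; bidirectional fit versus DMSO.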

[13] = read-out: DNA damage-inducible transcript 3 (DDIT3), DDIT3 (gene 1649); test: LTEA_HepaRG_DDIT3: Life Technologies and Expression Analysis (LTEA) Assay for DNA damage-inducible transcript 3 (DDIT3) using HepaRG (AID 2283488)
Summary of the method: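 HepaRG plated 48 h, switched to serum-free induction medium, dosed 48 h (100 uM top, half-log, 8 pts, 0.5% DMSO, n=2); RNA isolated; DDIT3 by qRT-PCR; bidirectional curve fit vs DMSO.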

[14] = read-out: Pro-epidermal growth factor (Homo sapiens) (UniProt P01133); test: LTEA_HepaRG_EGF: Life Technologies and Expression Analysis (LTEA) Assay for Epidermal growth factor (EGF) using HepaRG (AID 2283489)
Summary of the method: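 Differentiated human HepaRG cells, plated 48 h then switched to serum-free induction medium, were exposed for 48 h to test chemicals (8-point half-log series, top 100 uM, 0.5% DMSO). EGF mRNA was quantified by qRT-PCR, normalized to ACTB, GAPDH, POLR2A.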

[15] = read-out: Cytochrome P450 3A7 (Homo sapiens) (UniProt P24462); test: LTEA_HepaRG_CYP3A7: Life Technologies and Expression Analysis (LTEA) Assay for CYP3A7 using HepaRG (AID 2283492)
Summary of the method: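 HepaRG cells plated 48 h, then dosed in serum-free induction medium for 48 h at 8 concentrations (top 100 uM, half-log steps, 0.5% DMSO). CYP3A7 mRNA by qRT-PCR, normalised to ACTB/GAPDH/POLR2A; bidirectional fit versus DMSO.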

[16] = read-out: Caspase-3 (Homo sapiens) (UniProt P42574); test: LTEA_HepaRG_CASP3: Life Technologies and Expression Analysis (LTEA) Assay for cysteine-aspartic acid protease (CASP3) using HepaRG (AID 2283477)
Summary of the method: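 Differentiated human HepaRG cells in serum-free induction medium were exposed 48 h to 8-point half-log concentrations from 100 uM (0.5% DMSO vehicle). CASP3 mRNA was measured by qRT-PCR, normalised to ACTB, GAPDH and POLR2A, with bidirectional fitting against DMSO.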

[17] = read-out: CYP2E1 (gene 1571); test: LTEA_HepaRG_CYP2E1: Life Technologies and Expression Analysis (LTEA) Assay for CYP2E1 using HepaRG (AID 2283485)
Summary of the method: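 Human liver line HepaRG, plated 48 h, then serum-free induction medium + chemical x 48 h; 8-pt CRC from 100 uM, half-log, 0.5% DMSO, n=2. Readout: CYP2E1 mRNA qRT-PCR vs ACTB/GAPDH/POLR2A; bidirectional fit vs DMSO.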

[18] = read-out: Early growth response protein 1 (EGR1) transcription factor, EGR1 (gene 1958); test: LTEA_HepaRG_EGR1: Life Technologies and Expression Analysis (LTEA) Assay for Early growth response protein 1 (EGR1) transcription factor using HepaRG (AID 2283490)
Summary of the method: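 Differentiated human HepaRG cells in serum-free induction medium were exposed in duplicate for 48 h to eight concentrations (top 100 uM, half-log steps) in 0.5% DMSO. EGR1 mRNA was quantified by qRT-PCR, normalized to ACTB, GAPDH and POLR2A, and fitted bidirectionally versus DMSO.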

Measured: AC50

Sequence of Cytochrome P450 2C19 (Homo sapiens) (P33261 whole entry, looked up): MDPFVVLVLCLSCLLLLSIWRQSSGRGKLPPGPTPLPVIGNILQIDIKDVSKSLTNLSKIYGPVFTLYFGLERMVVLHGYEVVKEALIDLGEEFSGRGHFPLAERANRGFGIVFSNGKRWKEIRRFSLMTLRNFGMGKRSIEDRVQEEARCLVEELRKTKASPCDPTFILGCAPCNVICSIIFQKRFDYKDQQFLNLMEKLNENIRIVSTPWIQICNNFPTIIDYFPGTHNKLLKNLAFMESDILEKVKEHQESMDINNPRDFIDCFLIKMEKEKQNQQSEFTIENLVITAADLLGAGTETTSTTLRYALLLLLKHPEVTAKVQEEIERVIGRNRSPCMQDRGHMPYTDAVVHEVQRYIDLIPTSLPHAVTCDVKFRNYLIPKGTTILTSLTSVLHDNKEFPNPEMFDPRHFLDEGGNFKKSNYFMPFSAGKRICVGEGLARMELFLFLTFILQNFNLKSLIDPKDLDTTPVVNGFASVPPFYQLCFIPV
Sequence of Apoptosis regulator Bcl-2 (Homo sapiens) (P10415 whole entry, looked up): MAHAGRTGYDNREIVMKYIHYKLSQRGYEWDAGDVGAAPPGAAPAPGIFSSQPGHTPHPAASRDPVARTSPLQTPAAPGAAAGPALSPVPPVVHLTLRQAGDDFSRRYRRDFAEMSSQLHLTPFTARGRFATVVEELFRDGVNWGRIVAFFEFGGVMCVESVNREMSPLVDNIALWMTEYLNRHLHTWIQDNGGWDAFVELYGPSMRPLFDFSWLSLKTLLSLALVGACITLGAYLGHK
Sequence of Cytochrome P450 3A7 (Homo sapiens) (P24462 whole entry, looked up): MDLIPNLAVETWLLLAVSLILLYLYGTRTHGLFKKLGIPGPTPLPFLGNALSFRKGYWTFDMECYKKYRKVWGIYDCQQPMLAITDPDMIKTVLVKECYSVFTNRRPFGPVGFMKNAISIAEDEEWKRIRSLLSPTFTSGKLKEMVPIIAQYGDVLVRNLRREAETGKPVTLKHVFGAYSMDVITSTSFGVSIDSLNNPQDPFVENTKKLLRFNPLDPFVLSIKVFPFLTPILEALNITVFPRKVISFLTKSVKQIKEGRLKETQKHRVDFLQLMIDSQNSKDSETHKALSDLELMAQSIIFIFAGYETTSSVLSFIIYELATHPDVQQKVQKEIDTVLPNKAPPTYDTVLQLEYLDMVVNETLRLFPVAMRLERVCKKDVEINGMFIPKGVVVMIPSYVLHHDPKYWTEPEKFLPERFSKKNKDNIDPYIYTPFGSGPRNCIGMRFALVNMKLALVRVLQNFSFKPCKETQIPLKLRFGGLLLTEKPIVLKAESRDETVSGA
Sequence of Cytochrome P450 3A4 (Homo sapiens) (P08684 whole entry, looked up): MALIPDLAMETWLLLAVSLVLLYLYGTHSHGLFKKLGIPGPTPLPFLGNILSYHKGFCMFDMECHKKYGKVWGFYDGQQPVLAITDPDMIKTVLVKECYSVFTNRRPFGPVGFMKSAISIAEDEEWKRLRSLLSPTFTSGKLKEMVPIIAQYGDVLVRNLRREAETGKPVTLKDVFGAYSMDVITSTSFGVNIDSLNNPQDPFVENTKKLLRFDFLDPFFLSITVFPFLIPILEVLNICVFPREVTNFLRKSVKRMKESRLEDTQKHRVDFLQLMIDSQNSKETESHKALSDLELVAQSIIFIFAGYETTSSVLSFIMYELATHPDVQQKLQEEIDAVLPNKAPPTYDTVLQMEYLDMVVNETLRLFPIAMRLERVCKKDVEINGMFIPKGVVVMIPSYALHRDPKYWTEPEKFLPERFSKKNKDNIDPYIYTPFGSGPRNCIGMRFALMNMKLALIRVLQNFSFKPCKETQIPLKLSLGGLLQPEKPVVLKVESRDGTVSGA
Sequence of Caspase-3 (Homo sapiens) (P42574 whole entry, looked up): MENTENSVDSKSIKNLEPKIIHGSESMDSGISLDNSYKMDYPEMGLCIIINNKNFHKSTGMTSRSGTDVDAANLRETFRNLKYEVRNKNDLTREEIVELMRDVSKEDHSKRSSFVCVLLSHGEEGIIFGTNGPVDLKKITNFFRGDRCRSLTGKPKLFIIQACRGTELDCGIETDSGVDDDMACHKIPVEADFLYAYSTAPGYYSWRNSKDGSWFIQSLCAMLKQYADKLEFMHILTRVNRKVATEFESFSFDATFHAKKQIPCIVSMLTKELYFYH

CC(C)(c1ccc(O)cc1)c1ccc(O)cc1
inactive: [1] | [2] | [3] | [4] | [6] | [8] | [9] | [10] | [11] | [12] | [13] | [14] | [15]
active: [5] 50 µM | [7] 50 µM and 31.1 µM and 64.4 µM | [8] 37.1 µM | [10] 9.92 µM

Cc1nn(C)c(Oc2ccccc2)c1C=NOCc1ccc(C(=O)OC(C)(C)C)cc1
inactive: [16] | [4] | [6] | [14]
active: [1] 2.53 µM | [2] 29.9 µM | [5] 2.35 µM | [7] 1.68 µM | [8] 29.2 µM | [9] 25.7 µM | [10] 20.1 µM | [17] 2.75 µM | [11] 2.99 µM | [12] 1.84 µM | [13] 3.27 µM | [18] 1.22 µM | [15] 1.37 µM
